{
  "source": "PubChem BioAssay (NCATS)",
  "note": "Where “and” joins values, the source holds several entries; their conditions need not be identical. Identical values can stand only once. Results filed as inconclusive are left out. Calls of active or inactive are those of the source. Calls come from the whole dose curve; as a rule, active = well fitted inhibition curve with a large enough effect; inconclusive = small, poorly fitted or top-dose-only effect; inactive = flat fitted curve, though single readings scatter. % is set by controls: 0 for no effect and ±100 for the full control effect.",
  "data": [
    {"system": "KB-3-1", "experiment": "Cytotoxic Profiling of Annotated Libraries Using Quantitative High-Throughput Screening (AID 1296008); note: nearly all actives have a fitted effect of over 60% in size", "conditions": "Five cell lines viability, CellTiter-Glo ATP luminescence, 48-72 h; max response: active compounds read low", "summary_of_the_method": "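Cells exposed to compounds for 48 or 72 hr at 37 degrees Celsius. Viability read as ATP-coupled luminescence with CellTiter-Glo after 10 min at room temperature.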", "values": [
      {"molecule": "CC[C@H]1OC(=O)[C@H](C)[C@@H](O[C@H]2C[C@@](C)(OC)[C@@H](O)[C@H](C)O2)[C@H](C)[C@@H](O[C@@H]2O[C@H](C)C[C@H](N(C)C)[C@H]2O)[C@](C)(O)C[C@@H](C)[C@@H]2N[C@@H](COCCOC)O[C@@H]([C@H]2C)[C@]1(C)O", "max response": "-15.7% (inactive)"},
      {"molecule": "O=S(=O)(O)Oc1ccc(C(c2ccc(OS(=O)(=O)O)cc2)c2ccccn2)cc1", "max response": "-0.878% (inactive)"},
      {"molecule": "Cc1cccc(C)c1N(CCCc1cccnc1)C(=O)C(C)N", "note": "(stereo not given)", "max response": "-6.26% (inactive)"},
      {"molecule": "Cc1[nH]cnc1C[C@H]1CCc2c(C)c3ccccc3n2C1=O", "max response": "-19% (inactive)"},
      {"molecule": "CN(C(=O)CO)c1c(I)c(C(=O)NCC(O)CO)c(I)c(C(=O)NCC(O)CO)c1I", "note": "(stereo not given)", "max response": "5.16% (inactive)"},
      {"molecule": "CCCN(CC)C(CC)C(=O)Nc1c(C)cccc1C", "note": "(stereo not given)", "max response": "-6.86% (inactive)"},
      {"molecule": "CCOC(=O)COc1ccc2c(=O)cc(-c3ccccc3)oc2c1", "max response": "-2% (inactive) and -15.3% (inactive)"},
      {"molecule": "O=C1O[C@H]2[C@H](O)[C@@H]1OC(O)[C@H]2O", "note": "(stereo not given in full)", "max response": "-7.29% (inactive)"},
      {"molecule": "FC(F)(F)c1ccccc1-c1cc(C(F)(F)F)c2nc(C3=NOC4(CCCCC4)C3)[nH]c2c1", "max response": "-18.9% (inactive)"},
      {"molecule": "CCOc1ccc(N=C(C)Nc2ccc(OCC)cc2)cc1", "max response": "-26.1% (inactive)"},
      {"molecule": "CC(=O)O[C@H]1CC[C@]2(C)[C@H]3CC[C@]4(C)Oc5oc(C)cc(=O)c5C[C@H]4[C@]3(C)CC[C@H]2C1(C)C", "outcome": "inactive"},
      {"molecule": "O=C1O[C@@H]2[C@@H](O)[C@H](O)O[C@@H]2[C@H]1O", "max response": "-9.13% (inactive)"},
      {"molecule": "CCN(CC)c1ccc(N=Nc2ccc(S(=O)(=O)N(C)C)cc2)c(S(=O)(=O)NCC[n+]2ccccc2)c1", "max response": "-15.2% (inactive)"},
      {"molecule": "CCCCCCCCCCCCCCCC(=O)OC/C=C(C)/C=C/C=C(C)/C=C/C1=C(C)CCCC1(C)C", "max response": "-13.6% (inactive)"},
      {"molecule": "C[C@H](/C=C/[C@H](C)C(C)(C)O)[C@H]1CC[C@H]2/C(=C/C=C3C[C@@H](O)C[C@H](O)C3)CCC[C@]12C", "max response": "23% (inactive)"},
      {"molecule": "CS(=O)(=O)OCCCNCCCOS(C)(=O)=O", "max response": "-5.57% (inactive)"},
      {"molecule": "COc1cc2c(c(OC)c1OC)-c1c(cc3c(c1OC)OCO3)C[C@@H](C)[C@](C)(O)C2", "max response": "21.3% (inactive) and -4.33% (inactive)"},
      {"molecule": "CC(C)(C)CC(=O)OCC(=O)[C@@]12OC(C)(C)O[C@@H]1C[C@H]1[C@@H]3CCC4=CC(=O)C=C[C@]4(C)[C@@]3(F)[C@@H](O)C[C@@]12C", "max response": "0.193% (inactive)"},
      {"molecule": "CCOC(=O)[C@H](CCc1ccccc1)N[C@@H](C)C(=O)N1CC2(C[C@H]1C(=O)O)SCCS2", "max response": "-20.5% (inactive)"},
      {"molecule": "CC(C)(O)C1Cc2c(ccc(C(=O)CCc3ccccc3)c2O)O1", "note": "(stereo not given)", "max response": "-17.9% (inactive)"},
      {"molecule": "CCCCCCCC(=O)CC[C@@H]1[C@@H](C/C=C\\CCCC(=O)OC(C)C)[C@@H](O)C[C@H]1O", "max response": "7.18% (inactive)"},
      {"molecule": "O=C(Cn1cnnn1)N[C@@H]1C(=O)N2C(C(=O)O)=C(CSc3nncs3)CS[C@H]12", "max response": "-22.7% (inactive) and -13.7% (inactive)"},
      {"molecule": "NCCC(=O)[N-][C@@H](Cc1cnc[nH]1)C(=O)O.[Zn]", "max response": "-13.6% (inactive)"},
      {"molecule": "CCCC(=O)N1CCCN(c2nc(N)c3cc(OC)c(OC)cc3n2)CC1", "max response": "-12.4% (inactive)"},
      {"molecule": "Cc1ccc(C2(O)CCN(CCCC(=O)c3ccc(F)cc3)CC2)cc1", "max response": "-11.9% (inactive)"},
      {"molecule": "CC(=O)O[C@H]1CC[C@@]2(C)C(=CC[C@@H]3[C@@H]2CC[C@]2(C)C(c4cccnc4)=CC[C@@H]32)C1", "max response": "0.542% (inactive)"},
      {"molecule": "CN(C)CCOc1ccccc1Cc1ccccc1", "note": "(tested in a mixture with another compound)", "max response": "0.128% (inactive)"},
      {"molecule": "O=S(O)CNc1ccc(S(=O)(=O)c2ccc(NCS(=O)O)cc2)cc1", "max response": "-17.8% (inactive)"},
      {"molecule": "CCCCCCCCCCCCCCCC(=O)OC[C@H](O)[C@H]1OC(=O)C(O)=C1O", "max response": "-14.1% (inactive)"},
      {"molecule": "CC(CN(C)C)CN1c2ccccc2S(=O)(=O)c2ccccc21", "note": "(stereo not given)", "max response": "23.6% (inactive)"},
      {"molecule": "O=C(O)c1cc2ccccc2c(Cc2c(O)c(C(=O)O)cc3ccccc23)c1O", "max response": "-8.98% (inactive)"},
      {"molecule": "CCCC(=O)O[C@]1(C(=O)COC(=O)CC)[C@@H](C)C[C@H]2[C@@H]3CCC4=CC(=O)C=C[C@]4(C)[C@@]3(F)[C@@H](O)C[C@@]21C", "max response": "-7.8% (inactive)"},
      {"molecule": "CC(CN1c2ccccc2Sc2ccc(S(=O)(=O)N(C)C)cc21)N(C)C", "note": "(stereo not given)", "max response": "-2.65% (inactive)"},
      {"molecule": "C=CS(=O)(=O)O", "max response": "-7.41% (inactive)"},
      {"molecule": "CC1(C)CN(C(=O)c2ccc(-c3cccc4nc(NC(=O)C5CC5)nn34)cc2)C1", "outcome": "inactive"},
      {"molecule": "COc1ccc(C2NC(=S)N3C(c4ccc(OC)c(OC)c4)NC(=S)N23)cc1OC", "note": "(stereo not given)", "max response": "-2.1% (inactive)"},
      {"molecule": "CC1(C)C2CC[C@]3(C)[C@H](C(=O)C=C4[C@@H]5C[C@@](C)(C(=O)O)CC[C@]5(C)CC[C@]43C)[C@@]2(C)CC[C@@H]1O[C@H]1O[C@H](C(=O)O)[C@@H](O)[C@H](O)[C@H]1O[C@@H]1O[C@H](C(=O)O)[C@@H](O)[C@H](O)[C@H]1O", "note": "(stereo not given in full)", "max response": "-22.6% (inactive)"},
      {"molecule": "COCc1c(Cl)ccc2c1CC[C@H]2c1ncc[nH]1", "max response": "-11.1% (inactive)"},
      {"molecule": "O=C[C@H](O)[C@@H](O)[C@H](O[C@H]1O[C@H](CO)[C@@H](O[C@H]2O[C@H](CO)[C@@H](O)[C@H](O)[C@H]2O)[C@H](O)[C@H]1O)[C@H](O)CO", "max response": "-9.17% (inactive)"},
      {"molecule": "NCCCC[C@H](NC(=O)[C@@H]1CCCN1C(=O)[C@@H]1CSSC[C@H](N)C(=O)N[C@@H](Cc2ccccc2)C(=O)N[C@@H](Cc2ccccc2)C(=O)N[C@@H](CCC(N)=O)C(=O)N[C@@H](CC(N)=O)C(=O)N1)C(=O)NCC(N)=O", "max response": "-12.7% (inactive)"}
    ]}
  ]
}
